PubChem BioAssay (NCATS)
Where “and” joins values, the source holds several entries; their conditions need not be identical. Equal values may be shown once. Inconclusive results are not listed. A call without a number means that no potency is given here. Calls of active or inactive are those of the source. Unless noted, the call rests on the fitted dose curve; in most records, active means well fitted curve in the direction sought with a large enough effect; inconclusive means small, poorly fitted or top-dose-only effect, or another doubt; inactive means no such curve, though single readings can be large; an effect the other way counts as inactive or inconclusive.

Legend:
[1] = biological target: Cytochrome P450 2C9 (Homo sapiens) (UniProt P11712); test: Cytochrome P450 family 2 subfamily C member 9 (CYP2C9) small molecule antagonists: luciferase biochemical (cell-free) qHTS assay (AID 1645842; active means well fitted curve in the direction sought with a large enough effect in the repeat runs; an effect the other way counts as inactive or inconclusive; further: nearly all actives have a fitted effect of over 55% in size; further: potency means the concentration at half of the fitted maximal effect)
Outline: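 P450-Glo CYP2C9 system: proluciferin substrate with enzyme in mix containing 0.4% BSA, 10 min at room temperature, then NADPH regeneration solution added and incubated 1 h at 37C. Detection reagent stopped reaction; luminescence read after 20 min as RLU.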

[2] = Primary qHTS for inhibitors of nuclear receptor binding SET domain protein 2 (NSD2) in an isogenic RCH-ACV NSD2 p.E1099K mutant (9B) (AID 1645876); further: nearly all actives have a fitted effect of over 70% in size; further: potency means the concentration at half of the fitted maximal effect
[3] = Primary qHTS for inhibitors of nuclear receptor binding SET domain protein 2 (NSD2) in an RCH-ACV wild type WT cells (2C) (AID 1645877); further: nearly all actives have a fitted effect of over 70% in size; further: potency means the concentration at half of the fitted maximal effect
Papain (Carica papaya) = Papain (Carica papaya) (UniProt P00784); test: Primary qHTS assay for inhibitors of the protease papain (AID 1645873);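 further: papain turnover of Z-FR-AMC read as the AMC fluorescence gain over 10 min; series mostly up to about 50 µM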
[4] = biological target: N-terminal Xaa-Pro-Lys N-methyltransferase 1 (Homo sapiens) (UniProt Q9BV86); test: Confirmatory qHTS for Inhibitors of N-terminal methyltransferase 1 (NTMT1): MTaseGlo Assay (AID 1645874); further: nearly all actives have a fitted effect of over 65% in size; further: potency means the concentration at half of the fitted maximal effect
Outline: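 Enzyme mix (125 nM NTMT1, 100 uM SAM) + compound, 15 min RT; + 1 uM SPKRIA, 30 min RT, dark; MTase-Glo reagent 30 min, detection solution 30 min; luminescence. % inhibition vs no-enzyme/DMSO controls, 4-parameter Hill fit.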

Sequence of Papain (Carica papaya) (P00784 whole entry, looked up): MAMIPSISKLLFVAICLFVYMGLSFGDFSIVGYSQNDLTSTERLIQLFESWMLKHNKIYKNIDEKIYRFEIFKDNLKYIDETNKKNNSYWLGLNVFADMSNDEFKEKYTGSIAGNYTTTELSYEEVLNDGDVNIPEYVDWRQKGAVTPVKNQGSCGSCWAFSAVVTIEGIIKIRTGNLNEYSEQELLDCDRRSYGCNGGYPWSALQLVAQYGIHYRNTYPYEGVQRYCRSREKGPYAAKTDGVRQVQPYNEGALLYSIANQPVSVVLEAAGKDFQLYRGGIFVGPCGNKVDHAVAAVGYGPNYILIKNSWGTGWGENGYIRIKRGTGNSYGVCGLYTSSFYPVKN
Sequence of Cytochrome P450 2C9 (Homo sapiens) (P11712 whole entry, looked up): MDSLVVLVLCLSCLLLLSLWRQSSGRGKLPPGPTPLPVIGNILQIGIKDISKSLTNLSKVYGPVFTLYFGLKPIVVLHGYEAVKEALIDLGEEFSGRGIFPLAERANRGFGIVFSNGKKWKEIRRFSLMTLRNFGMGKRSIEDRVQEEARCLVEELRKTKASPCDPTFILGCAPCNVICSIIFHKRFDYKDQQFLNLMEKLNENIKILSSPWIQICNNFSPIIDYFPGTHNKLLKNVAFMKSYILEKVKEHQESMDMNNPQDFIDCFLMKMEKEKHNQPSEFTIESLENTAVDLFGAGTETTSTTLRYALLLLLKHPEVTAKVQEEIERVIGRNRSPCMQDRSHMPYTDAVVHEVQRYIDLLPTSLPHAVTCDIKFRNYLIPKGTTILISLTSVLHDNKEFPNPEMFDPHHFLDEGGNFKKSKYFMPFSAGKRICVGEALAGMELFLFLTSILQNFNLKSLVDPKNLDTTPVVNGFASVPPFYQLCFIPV
Sequence of N-terminal Xaa-Pro-Lys N-methyltransferase 1 (Homo sapiens) (Q9BV86 whole entry, looked up): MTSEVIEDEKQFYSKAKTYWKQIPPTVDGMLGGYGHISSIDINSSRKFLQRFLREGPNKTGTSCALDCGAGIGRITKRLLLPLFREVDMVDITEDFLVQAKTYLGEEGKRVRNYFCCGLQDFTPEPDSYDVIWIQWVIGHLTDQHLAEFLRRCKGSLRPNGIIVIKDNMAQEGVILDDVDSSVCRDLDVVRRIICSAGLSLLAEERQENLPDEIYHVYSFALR

Q: What does the source list for `CC(C)(C)NC(=O)Nc1cccc(Nc2ncc(F)c(NC(C)(C)CO)n2)c1`?
A: Potency [1]: 23.9 µM (active); Potency [2]: 5.78 µM (active); Potency [3]: 2.63 µM (active)

Q: Which results are given for `CC(=O)N[C@@H](CS)C(=O)O`?
A: Potency [1]: inactive; outcome (Papain (Carica papaya)): inactive; Potency [2]: inactive; Potency [3]: inactive

Q: Which Potency [1] does the source give for `O=c1c(-c2ccc(O)cc2)coc2cc(O)ccc12` here?
A: 0.213 µM (active)

Q: What about the outcome (Papain (Carica papaya)) of the same compound?
A: inactive

Q: And the Potency [4]?
A: inactive

Q: Which Potency [1] does the source give for `C[C@H](NC(=O)c1sccc1OCc1ccc(Cl)cc1)c1ccccc1` here?
A: 0.952 µM (active)

Q: Which Potency [1] does the source give for `CN1C[C@H]2c3ccccc3Oc3ccc(Cl)cc3[C@@H]2C1` here?
A: inactive

Q: Which Potency [1] does the source give for `O=C1C[C@@H](c2ccc(O)cc2)Oc2cc(O)cc(O)c21` here?
A: 5.35 µM (active)

Q: What about the Potency [2] of the same compound?
A: inactive

Q: With `O=C1NCC2(CCN(CCc3ccccc3)CC2)O1` as the compound, how does the Potency [1] read?
A: inactive

Q: What about the outcome (Papain (Carica papaya)) of the same compound?
A: inactive

Q: What about the Potency [2] of the same compound?
A: inactive

Q: What about the Potency [3] of the same compound?
A: inactive

Q: What does the source list for `Cc1ccc(Nc2cc(-c3cccc(N4C(=O)c5ccccc5C4=O)c3)ncn2)cc1NS(C)(=O)=O`?
A: Potency [1]: 1.07 µM (active); Potency [2]: 16.6 µM (active); Potency [3]: 18.6 µM (active)

Q: Which Potency [1] does the source give for `C[C@@H]1CCN(C(=O)CC#N)C[C@H]1N(C)c1ncnc2[nH]ccc12` here?
A: inactive

Q: Which Potency [1] does the source give for `Cn1c(N2CCCCS2(=O)=O)nc(C(=O)NCc2ccc(F)cc2)c(O)c1=O` here?
A: inactive

Q: What about the Potency [2] of the same compound?
A: inactive

Q: And the Potency [3]?
A: inactive

Q: For `C[N+](C)(C)CC(=O)O`, which Potency [1] is on record?
A: inactive

Q: And the Potency [2]?
A: inactive

Q: What about the Potency [3] of the same compound?
A: inactive

Q: Which results are given for `CC(C)(C)Cn1c(N)nc2ccc(-c3[nH]c(C(C)(C)C)nc3-c3ccc(F)cc3)nc21`?
A: Potency [1]: 5.35 µM (active); Potency [4]: 17.8 µM (active); Potency [2]: 2.9 µM (active) and 16.6 µM (active); Potency [3]: 2.58 µM (active) and 16.6 µM (active)

Q: For `NC(N)=Nc1nc(CSCC/C(N)=N/S(N)(=O)=O)cs1`, which Potency [1] is on record?
A: inactive

Q: What about the outcome (Papain (Carica papaya)) of the same compound?
A: inactive

Q: And the Potency [2]?
A: inactive

Q: What about the Potency [3] of the same compound?
A: inactive
